The experiment can be described thus: Nuclear factor erythroid 2-related factor 2/antioxidant responsive element (Nrf2/ARE) small molecule agonists: luciferase reporter gene qHTS assay in human keratinocytes (AID 1919969). Also: nearly all actives have a fitted effect of over 35% in size. The following applies: KeratinoSens HaCaT ARE-luciferase, luminescence, 24 h; series mostly up to 92.4 µM.

Here are results for 29 compounds from PubChem BioAssay (Tox21).

Results filed as inconclusive are left out. Where a call stands in place of a potency, no number is given. The source made the active and inactive calls. Calls follow the shape of the full dose curve.

As for `COC(c1ccccc1)(c1ccccc1)[C@H](Oc1nc(C)cc(C)n1)C(=O)O`, the Potency entry is “inactive”.

On to `CCC(C)(O)CCC=C(C)C` (centres undefined), for which the Potency entry is “inactive”.

For the compound `CCCCCCCCCCCCCCCC(=O)NCCO`, the Potency result was “inactive”.

On to `O=CC1CC1`, for which the Potency entry was “inactive”.

On to `CC/C=C\CC1=C(C)CCC1=O`, for which the Potency result is “inactive”.

As to `CC1CCc2nccnc21` (centres undefined), the Potency result was “inactive”.

On to `N#CC1(c2ccc(F)cc2)CCC(=O)CC1`, for which the Potency entry was “inactive”.

Turning to `Cc1ccc(CO)cc1`, the Potency result was “inactive”.

As for `CCCCCCC1(C)CCC(=O)O1` (centres undefined), the Potency entry is “inactive”.

For `CC(C)CCO`, the Potency entry is “inactive”.

Consider `COc1cc(C(=S)N2CCOCC2)cc(OC)c1OC`, for which the Potency result was “inactive”.

Take `CCCCOCCOCCOCCO`: the Potency entry is “inactive”.

For the compound `CCCCN=C(N)N=C(N)N`, the Potency result is “inactive”.

Consider `NCCN1CCNC1=O`, for which the Potency result was “inactive”.

On to `O=C(/N=N/C(=O)OCc1ccccc1)OCc1ccccc1`, for which the Potency result was “inactive”.

`COc1cccc(OC)c1C(=O)N[C@@H]1C(=O)N2[C@@H]1SC(C)(C)[C@@H]2C(=O)O`: the Potency entry is “inactive”.

`c1ccc2cnncc2c1`: the Potency entry is “inactive”.

As to `CCCCCCCCCOS(=O)(=O)O`, the Potency result was “inactive”.

For the compound `O=S(O)CO`, the Potency result is “inactive”.

As to `COC(=O)c1cc(Cl)c(NC(C)=O)cc1OC`, the Potency result was “inactive”.

For `CCC(COC(=O)CCS)(COC(=O)CCS)COC(=O)CCS`, the Potency entry was “inactive”.

With `CC(C)CCCCCOC(=O)CS`, the Potency result was “inactive”.

Regarding `COC(=O)c1ccc([N+](=O)[O-])cc1`, the Potency result is “inactive”.

Turning to `O=C1OC[C@H](Cc2cccc(O)c2)[C@H]1Cc1cccc(O)c1`, the Potency entry was “inactive”.

On to `C1=C\CC/C=C\CC/C=C\CC/1`, for which the Potency entry was “inactive”.

Take `CCN(CC)C(=O)C1CN2CCc3cc(OC)c(OC)cc3C2CC1OC(C)=O` (centres undefined): the Potency entry is “inactive”.

Take `O=C1C(O)=C(O)C(=O)C(O)=C1O`: the Potency entry was “inactive”.

On to `C[C@@H](O)[C@H]1C(=O)N2C(C(=O)O)=C(SCCN=CN)C[C@H]12`, for which the Potency result was “inactive”.

In the case of `CC12CCC(C(=O)C1=O)C2(C)C` (centres undefined), the Potency result was “inactive”.
